The record followed here is article PMC5540273 (PLoS ONE, 2017).

The structures appear in SMILES notation.

Some test systems named below: SGK2; SGK3; SGK; SIK2; SIK; SLK; SNRK; SRC; SRMS; SRPK1; SRPK2; SRPK3; STK16; STK33; STK35; STK36; STK39; SYK; SgK110.
What all share (conditions): concentration: 1 μM, replicates: in singlicate; n = 1
In the next experiment the test system is T1, SNARK.
T1 construct: gene NUAK2
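Note: KINOMEscan kinase panel screen.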

In the case of `O=C(NCc1cccs1)c1cc(C(=O)c2c(Cl)cccc2Cl)c[nH]1` [GW823670], the “%Inh” value in the experiment with SGK2 worked out at 0%; with SGK3 it was 0%; in the experiment on SGK it was 0%; with SIK2, 4%; with SIK, 4%; in the experiment on SLK, 9%. The “%Inh” value with SNARK came out at 0%; with SNRK it was 0%; in the experiment on SRC it was 0%; with SRMS, 15%; in the experiment on SRPK1, 0%; in the experiment on SRPK2, 0%. For the same molecule, the “%Inh” value in the experiment with SRPK3 came out at 0%; in the experiment with STK16 it was 0%; with STK33, 0%; in the experiment with STK35, 0%; in the experiment with STK36, 10%; in the experiment on STK39, 0%. Moreover, the “%Inh” value was 6% in the experiment with SYK and 14% with SgK110.
With `COc1cccc(C2=C(Nc3cccc(C(=O)O)c3)C(=O)NC2=O)c1` [SB-390770], the “%Inh” value is on record as 11% with SGK2; 48% in the experiment on SGK3; 8% with SGK; 7% in the experiment on SIK2; 10% in the experiment on SIK; 35% with SLK. Moreover, the “%Inh” value in the experiment with SNARK is 72%; in the experiment with SNRK, 0%; in the experiment with SRC it was 0%; with SRMS, 0%; with SRPK1, 8%; with SRPK2 it was 24%. Further, the “%Inh” value in the experiment on SRPK3 turned out to be 11%; in the experiment with STK16, 8%; with STK33, 2%; with STK35, 12%; in the experiment on STK36 it was 4%; in the experiment with STK39 it was 0%. The “%Inh” value in the experiment on SYK was determined as 30%; with SgK110 it was 3%.
Take `CCc1ccc(-c2ccc3c(c2)-c2nn(C)cc2S(=O)(=O)N3C)cc1`: the “%Inh” value in the experiment with SGK2 is 0%; in the experiment with SGK3, 0%; with SGK, 0%; with SIK2, 0%; in the experiment on SIK, 0%; in the experiment on SLK, 12%. In addition, the “%Inh” value in the experiment on SNARK amounted to 0%; with SNRK, 0%; with SRC, 0%; in the experiment with SRMS, 46%; in the experiment on SRPK1, 0%; in the experiment with SRPK2 it was 0%. Also, the “%Inh” value with SRPK3 came out at 0%; in the experiment on STK16, 0%; with STK33 it was 2%; in the experiment with STK35, 0%; in the experiment with STK36 it was 0%; in the experiment on STK39, 0%. Moreover, the “%Inh” value in the experiment on SYK is given as 27%; with SgK110, 12%.
For `CCC(=O)c1c(-c2ccccc2)c2cc(Cl)ccc2c(=O)n1Cc1cc(S(C)(=O)=O)n(CC(N)=O)n1`, the “%Inh” value was determined as 0% in the experiment on SGK2; 0% in the experiment with SGK3; 0% in the experiment with SGK; 2% with SIK2; 0% with SIK; 0% in the experiment with SLK. In addition, the “%Inh” value in the experiment with SNARK, in the experiment on SNRK, in the experiment on SRC, in the experiment on SRMS, in the experiment with SRPK1 and with SRPK2 was 0% each time. Also, the “%Inh” value in the experiment on SRPK3 was 0%; in the experiment on STK16 it was 16%; in the experiment with STK33, 17%; in the experiment with STK35 it was 0%; in the experiment with STK36, 0%; in the experiment on STK39, 0%. Besides, the “%Inh” value in the experiment with SYK stood at 9%; with SgK110, 0%.
Take `Cc1cccc(-c2nc(Nc3ccc4c(cnn4C)c3)c3ccccc3n2)n1` [GW876731]: the “%Inh” value turned out to be 37% in the experiment on SGK2; 3% with SGK3; 0% in the experiment with SGK; 0% in the experiment with SIK2; 0% with SIK; 2% with SLK. In addition, the “%Inh” value with SNARK was found to be 21%; in the experiment on SNRK, 0%; in the experiment on SRC, 11%; in the experiment with SRMS it was 0%; in the experiment with SRPK1, 0%; in the experiment on SRPK2, 0%. Further, the “%Inh” value worked out at 0% in the experiment with SRPK3; 5% with STK16; 0% in the experiment on STK33; 0% in the experiment with STK35; 2% in the experiment on STK36; 33% in the experiment with STK39. Further, the “%Inh” value stood at 24% in the experiment with SYK and 6% with SgK110.
`Cc1nn2c(=O)cc(N3CCOCC3)nc2n1Cc1cccc(Cl)c1Cl` [GSK2342769]: the “%Inh” value in the experiment on SGK2 was determined as 0%; in the experiment with SGK3 it was 0%; with SGK, 0%; in the experiment with SIK2, 0%; with SIK, 0%; in the experiment with SLK it was 4%. The “%Inh” value in the experiment on SNARK is on record as 0%; in the experiment on SNRK, 0%; in the experiment with SRC, 4%; with SRMS it was 0%; in the experiment with SRPK1, 19%; in the experiment with SRPK2, 0%. Also, the “%Inh” value was 0% in the experiment with SRPK3; 0% in the experiment on STK16; 0% in the experiment with STK33; 0% in the experiment with STK35; 0% in the experiment on STK36; 10% in the experiment on STK39. Also, the “%Inh” value is reported as 8% in the experiment on SYK and 0% in the experiment with SgK110.
Regarding `Nc1ncnc2c1ncn2-c1cccc(F)c1` [SKF-97560], the “%Inh” value in the experiment with SGK2 is recorded as 38%; in the experiment with SGK3 it was 0%; with SGK, 37%; with SIK2, 0%; with SIK, 1%; in the experiment on SLK, 18%. Moreover, the “%Inh” value with SNARK came to 13%; with SNRK, 20%; with SRC, 22%; in the experiment on SRMS it was 14%; in the experiment on SRPK1 it was 16%; in the experiment on SRPK2 it was 0%. The “%Inh” value was found to be 0% in the experiment with SRPK3; 6% in the experiment with STK16; 6% in the experiment with STK33; 0% in the experiment on STK35; 4% with STK36; 0% in the experiment with STK39. The “%Inh” value with SYK came out at 25%; with SgK110 it was 5%.
Turning to `Nc1nc(N)c2nc(-c3ccccc3)[nH]c2n1` [SKF-12778], the “%Inh” value in the experiment on SGK2 is given as 18%; with SGK3 it was 7%; with SGK, 15%; in the experiment with SIK2, 22%; in the experiment on SIK, 17%; in the experiment on SLK, 21%. Further, the “%Inh” value in the experiment with SNARK worked out at 19%; with SNRK it was 0%; in the experiment on SRC it was 19%; in the experiment on SRMS, 0%; with SRPK1 it was 37%; with SRPK2 it was 0%. The “%Inh” value is recorded as 22% with SRPK3; 1% with STK16; 19% with STK33; 5% in the experiment on STK35; 0% in the experiment with STK36; 11% in the experiment on STK39. Also, the results for the “%Inh” value in the experiment on SYK and in the experiment with SgK110 were 43% and 0%, respectively.
Consider `Nc1ncnc2c1ncn2-c1cccc2ccccc12` [SKF-97184], for which the “%Inh” value in the experiment with SGK2 came to 21%; in the experiment with SGK3, 4%; in the experiment on SGK it was 35%; in the experiment on SIK2, 0%; with SIK it was 0%; in the experiment with SLK it was 0%. In addition, the “%Inh” value turned out to be 0% with SNARK; 2% in the experiment on SNRK; 8% with SRC; 17% in the experiment with SRMS; 0% in the experiment on SRPK1; 32% with SRPK2. Moreover, the “%Inh” value was determined as 12% in the experiment with SRPK3; 9% with STK16; 0% in the experiment with STK33; 0% in the experiment on STK35; 6% in the experiment on STK36; 25% in the experiment on STK39. The “%Inh” value in the experiment on SYK amounted to 0%; with SgK110, 31%.
As for `O=C(NCCNc1ccnc(Nc2ccc(F)cc2)n1)Nc1ccc2c(c1)OCO2` [GSK1379882], the “%Inh” value came to 13% with SGK2; 7% in the experiment on SGK3; 12% with SGK; 0% in the experiment with SIK2; 0% in the experiment with SIK; 0% in the experiment with SLK. Further, the “%Inh” value stood at 1% with SNARK; 0% in the experiment on SNRK; 0% in the experiment on SRC; 0% with SRMS; 17% in the experiment with SRPK1; 24% with SRPK2. The “%Inh” value with SRPK3 was 0%; with STK16, 23%; in the experiment with STK33, 0%; in the experiment on STK35, 0%; with STK36 it was 0%; with STK39, 12%. The “%Inh” value with SYK and with SgK110 was 0% each time.
